# According to PubChem BioAssay (NCI):
# The panel holds about 83,000 compounds, 20% with a hit somewhere; the sample as a whole holds those more often.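 Step 1: grow cells in 96-well plates. Step 2: add test compound at a single concentration. Step 3: incubate 48 h. Step 4: record percent growth.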 A number with no mark means an inactive call. Active and inactive are the calls of the source. The calls were made as follows: active = growth percent below 10; inactive = the rest.
# Key:
# Experiment in all cases: NCI-60 one-dose screen, 48 h (100 = growth as untreated, 0 = no growth, -100 = all killed)
# [1] = tested on: NCI-H226 lung; conditions: 10 µM
# [2] = tested on: NCI-H322M lung; conditions: 10 µM
# [3] = tested on: HOP-62 NSCLC; conditions: 10 µM
# [4] = tested on: NCI-H460 lung; conditions: 10 µM
# [5] = tested on: NCI-H522 lung; conditions: 10 µM
# [6] = tested on: A549/ATCC NSCLC; conditions: 10 µM
# [7] = tested on: COLO 205 colon; conditions: 10 µM
# [8] = tested on: DU-145 prostate; conditions: 10 µM
# [9] = tested on: K-562 leukemia; conditions: 10 µM
# [10] = tested on: SF-268 CNS; conditions: 10 µM
# [11] = tested on: SF-295 CNS; conditions: 10 µM
# [12] = tested on: SF-539 CNS; conditions: 10 µM
# [13] = tested on: HT29 colon; conditions: 10 µM
# [14] = tested on: SNB-19 CNS; conditions: 10 µM
# [15] = tested on: PC-3 prostate; conditions: 10 µM
# [16] = tested on: MOLT-4 leukemia; conditions: 10 µM
# [17] = tested on: SR leukemia; conditions: 10 µM
# [18] = tested on: RPMI-8226 leukemia; conditions: 10 µM
# [19] = tested on: SK-OV-3 ovarian; conditions: 10 µM
# [20] = tested on: MDA-MB-468 breast; conditions: 10 µM unless noted
Structure (SMILES),growth [1],growth [2] [%],growth [3] [%],growth [4],growth [5],growth [6] [%],growth [7],growth [8] [%],growth [9] [%],growth [10] [%],growth [11],growth [12] [%],growth [13] [%],growth [14] [%],growth [15],growth [16] [%],growth [17],growth [18],growth [19],growth [20]
O=C1NC(=S)S/C1=C\c1cn(-c2ccccc2)nc1-c1ccc([N+](=O)[O-])cc1,13.2%,30.5,19.4,9.76% (active),-4.14% (active),15.2,11.7%,36.9,16.5,42.7,5.23% (active),21,15.1,18.7,11.2%,17,24.5%,2.45% (active),6% (active),-8.61% (active)
COc1cc(C2CC(c3ccccc3)=Nc3c(N)nc(N)nc3N2)ccc1Oc1nc(NCCO)nc(N2CCOCC2)n1 (stereo not drawn),92.5%,90.6,106,110%,97.7%,107,112%,115,91.3,88.8,105%,97.5,112,89.8,101%,91.3,66%,104%,115%,88%
CC(=O)O[C@]1(C(C)=O)CC[C@H]2[C@@H]3C=C(Cl)C4=CC(=O)CC[C@]4(C)[C@H]3CC[C@@]21C,–,–,–,–,–,–,–,–,–,–,–,–,–,–,–,–,–,–,–,105%
CCOC(=O)C1=C(N)N(c2ccc(C)cc2)C2=C(C(=O)CC(C)(C)C2)C1c1ccccc1Br (stereo not drawn),84.9%,99,90.8,53.5%,67.5%,80.9,62.7%,102,50.6,99.3,90.5%,104,62.5,86.7,32.4%,29.1,65.7%,35.5%,91.9%,77%
COc1cc(/C=C2\SC(=O)NC2=O)ccc1OCC(=O)Nc1ccc(C(=O)/C=C/c2cc3ccccc3nc2Cl)cc1,–,–,–,–,–,–,–,–,–,–,–,–,–,–,–,–,–,–,–,61.4%
COc1c2occc2c(OC)c2c(=O)c(-c3cc(-c4ccc(F)cc4)c(C#N)c(N)n3)c(C)oc12,–,–,–,–,–,–,–,–,–,–,–,–,–,–,–,–,–,–,–,26.4%
COc1ccc(C(=O)COc2ccc(NC(=O)Nc3ccc(Cl)c(C(F)(F)F)c3)cc2)cc1,4.95% (active),36.3,42.8,25.5%,-43.2% (active),18.5,7.1% (active),47.3,37.5,37.9,5.9% (active),33.7,21.1,21.9,8.96% (active),15.6,7.72% (active),19.1%,41.8%,-15.1% (active)
O=C1S/C(=C\c2ccc([N+](=O)[O-])cc2)C(=O)N1CCN1CCCCC1,105%,107,112,115%,99.7%,110,113%,119,98.1,112,111%,112,121,98.6,94.3%,101,111%,106%,102%,99.5%
O=[N+]([O-])c1cccc(-c2nnc3c(/C=C/c4ccccc4O)nc4ccccc4n23)c1,33.1%,55.8,52.8,28.8%,55.3%,57.8,41.3%,63,24.1,77.7,62.5%,46.2,48.6,87,52.2%,38.7,51.8%,54.9%,75.7%,52%
COc1cc(C2CC(c3ccc(Oc4ccc(Cl)cc4)cc3)=NN2c2nc(-c3ccc(Cl)cc3)c(C#N)c(N3CCOCC3)n2)cc(OC)c1OC (stereo not drawn),90.4%,98,98.9,107%,92.4%,97.9,101%,106,97.5,104,107%,95.7,106,102,92%,105,88.5%,104%,102%,107%
